The values that follow come from PubChem BioAssay (EPA / NIEHS).

For orientation: AC50 means the midpoint of the concentration-response curve, whichever way the signal moves.

Activity calls are given as the source filed them. How the source made its calls: active means hit-call score of the fitted dose curve at least 0.9, where 1 is the maximum; inactive means score below 0.9.

The first experiment is described as follows: ATG_TA_CIS: Attagene CIS-FACTORIAL HepG2 Assay for human TA Basal Promoter (AID 2282964). The following applies: HepG2 Attagene CIS-factorial TA basal promoter reporter; actives raise or lower the signal. An outline of the steps:
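Multiplexed mRNA reporter assay, HepG2, 24 h. Reporter cDNA amplified, 6-FAM primer-extended, HpaI-cut, CE-sized; DMSO = negative control and baseline.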
Turning to `ClC(Cl)(Cl)c1ccccc1`, the result was inactive.
Regarding `CCOP(=S)(Oc1ccc([N+](=O)[O-])cc1)c1ccccc1` (stereo not drawn), the call was inactive.
Still for that read-out and setting: next, `CCCCN(CCCC)SN(C)C(=O)Oc1cccc2c1OC(C)(C)C2`: “inactive”; `Nc1ccc2ccccc2c1`: “inactive”; `O=C(O)C1C(C(=O)O)C2(Cl)C(Cl)=C(Cl)C1(Cl)C2(Cl)Cl` (stereo not drawn): “inactive”.
On the same count and under the same terms, as for `Cc1cccc(N)c1`, the entry is “inactive”; as for `CCCCOCCOP(=O)(OCCOCCCC)OCCOCCCC`, “inactive”.
On the same count and under the same terms, as for `CN(C)C(=O)Cl`, the entry is “inactive”.
For `O=C(O)C(Cl)Cl`, the call was inactive.
Still for that read-out and setting: next, `CCOS(=O)(=O)OCC`: “inactive”; `OCC1CO1` (stereo not drawn): “inactive”; `CCCCN(CCCC)N=O`: “inactive”.
Turning to `CSC(C)(C)C=NO`, the call was inactive.
Same read-out and setting: next, `CCCCCCCc1ccc(O)cc1`: “inactive”.
With `CCN(CC)c1ccccc1`, the result was inactive.
As for `Nc1cc2c3c(c1)C(c1ccccc1)=N[C@@H](NC(=O)c1cccnc1)C(=O)N3CC2`, the compound was called inactive.
For `O=C(O)CF`, the result was inactive.
Consider `Nc1ccc(Cl)cc1`, for which the compound was classed as inactive.
Regarding `CC(Cl)(Cl)C(=O)O`, the compound was called inactive.
On the same count and under the same terms, as for `CCOP(=S)(OCC)SCS(=O)(=O)CC`, the entry is “inactive”; as for `CCOC(=O)c1ccccc1C(=O)OCC`, “inactive”; as for `CCC1(c2ccccc2)C(=O)N=C(O)NC1=O` (stereo not drawn), “inactive”.
On to `O=C(CBr)OCc1ccccc1`, for which the outcome was inactive.
Still for that read-out and setting: next, `Cc1ccc(O)cc1C`: “inactive”; `c1ccc(OP(Oc2ccccc2)Oc2ccccc2)cc1`: “inactive”; `O=[N+]([O-])c1ccccc1`: “inactive”.
The same measure, in the same setting: next, `CCCCc1ccc(O)cc1`: “inactive”.
Same read-out and setting: next, `COCCOCCO`: “inactive”; `[N-]=[N+]=[N-]`: “inactive”.
As for `ClC(Cl)c1ccccc1`, the call was inactive.
With `Nc1ccc(Sc2ccc(N)cc2)cc1`, the call was inactive.
With `CCCN(CCC)c1c([N+](=O)[O-])cc(C(C)C)cc1[N+](=O)[O-]`, the result was inactive.
The same measure, in the same setting: as for `CC1=C(C(=O)Nc2ccccc2)S(=O)(=O)CCO1`, the entry is “inactive”; as for `CC(Cc1ccc(OCC(=O)O)cc1)NCC(O)c1csc(C(F)(F)F)n1` (stereo not drawn), “inactive”.
Still for that read-out and setting: next, `NNC(N)=S`: “inactive”.
As for `c1cc2c3c(cccc3c1)CC2`, the result was inactive.
On the same count and under the same terms, next, `c1ccc2c(c1)Nc1ccccc1S2`: “inactive”.
As for `Cc1ccc([N+](=O)[O-])cc1C`, the result was inactive.
On the same count and under the same terms, next, `CC(C)(C)c1ccc(O)cc1`: “inactive”.

Another experiment can be described thus: ATG_TCF_b_cat_CIS: Attagene CIS-FACTORIAL HepG2 Assay for human T-Cell-Factor with beta-catenin (TCF/b-cat) (AID 2282965). The following applies: HepG2 TCF/beta-catenin cis-reporter transcription, actives raise or lower the signal. An outline of the steps:
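Endogenous TCF/LEF activity read as reporter transcript level via RT-PCR and capillary electrophoresis fluorescence in transfected HepG2, 24 h exposure; gain or loss of signal fitted against DMSO controls.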
As for `ClC(Cl)(Cl)c1ccccc1`, the outcome was inactive.
Same read-out and setting: next, `CCOP(=S)(Oc1ccc([N+](=O)[O-])cc1)c1ccccc1` (stereo not drawn): “inactive”; `CCCCN(CCCC)SN(C)C(=O)Oc1cccc2c1OC(C)(C)C2`: “inactive”; `Nc1ccc2ccccc2c1`: “inactive”.
For the compound `O=C(O)C1C(C(=O)O)C2(Cl)C(Cl)=C(Cl)C1(Cl)C2(Cl)Cl` (stereo not drawn), the compound was classed as inactive.
With `Cc1cccc(N)c1`, the result was inactive.
As to `CCCCOCCOP(=O)(OCCOCCCC)OCCOCCCC`, the compound was called inactive.
On to `CN(C)C(=O)Cl`, for which the result was inactive.
Regarding `O=C(O)C(Cl)Cl`, the compound was called inactive.
For the compound `CCOS(=O)(=O)OCC`, the call was inactive.
`OCC1CO1` (stereo not drawn): the compound was classed as inactive.
The same measure, in the same setting: as for `CCCCN(CCCC)N=O`, the entry is “inactive”; as for `CSC(C)(C)C=NO`, “inactive”.
As for `CCCCCCCc1ccc(O)cc1`, the compound was classed as inactive.
Turning to `CCN(CC)c1ccccc1`, the result was inactive.
Turning to `Nc1cc2c3c(c1)C(c1ccccc1)=N[C@@H](NC(=O)c1cccnc1)C(=O)N3CC2`, the compound was called inactive.
Take `O=C(O)CF`: the call was inactive.
As to `Nc1ccc(Cl)cc1`, the outcome was inactive.
For the compound `CC(Cl)(Cl)C(=O)O`, the compound was called inactive.
Take `CCOP(=S)(OCC)SCS(=O)(=O)CC`: the compound was classed as inactive.
On the same count and under the same terms, as for `CCOC(=O)c1ccccc1C(=O)OCC`, the entry is “inactive”; as for `CCC1(c2ccccc2)C(=O)N=C(O)NC1=O` (stereo not drawn), “inactive”; as for `O=C(CBr)OCc1ccccc1`, “inactive”.
As to `Cc1ccc(O)cc1C`, the call was inactive.
With `c1ccc(OP(Oc2ccccc2)Oc2ccccc2)cc1`, the AC50 is 100 µM (active).
`O=[N+]([O-])c1ccccc1`: the outcome was inactive.
As for `CCCCc1ccc(O)cc1`, the result was inactive.
As to `COCCOCCO`, the call was inactive.
Take `[N-]=[N+]=[N-]`: the call was inactive.
Same read-out and setting: as for `ClC(Cl)c1ccccc1`, the entry is “inactive”.
As to `Nc1ccc(Sc2ccc(N)cc2)cc1`, the outcome was inactive.
Same read-out and setting: next, `CCCN(CCC)c1c([N+](=O)[O-])cc(C(C)C)cc1[N+](=O)[O-]`: “inactive”; `CC1=C(C(=O)Nc2ccccc2)S(=O)(=O)CCO1`: “inactive”; `CC(Cc1ccc(OCC(=O)O)cc1)NCC(O)c1csc(C(F)(F)F)n1` (stereo not drawn): “inactive”.
Regarding `NNC(N)=S`, the result was inactive.
For `c1cc2c3c(cccc3c1)CC2`, the compound was classed as inactive.
Consider `c1ccc2c(c1)Nc1ccccc1S2`, for which the compound was called inactive.
`Cc1ccc([N+](=O)[O-])cc1C`: the compound was classed as inactive.
In the case of `CC(C)(C)c1ccc(O)cc1`, the AC50 is 148 µM (active).
